According to ChEMBL document CHEMBL3988442, “University of Dundee, Small-Polar-MMV Screening Library” (2021):

These compounds were tested against T1, Aspartate--tRNA(Asp/Asn) ligase (Mycobacterium tuberculosis (strain ATCC 25618 / H37Rv)) (UniProt P9WFW3) (assay: Assay for Asp RNA synthetase-1 from Mycobacterium tuberculosis). Settings: 30 µM.
T1 sequence (whole entry): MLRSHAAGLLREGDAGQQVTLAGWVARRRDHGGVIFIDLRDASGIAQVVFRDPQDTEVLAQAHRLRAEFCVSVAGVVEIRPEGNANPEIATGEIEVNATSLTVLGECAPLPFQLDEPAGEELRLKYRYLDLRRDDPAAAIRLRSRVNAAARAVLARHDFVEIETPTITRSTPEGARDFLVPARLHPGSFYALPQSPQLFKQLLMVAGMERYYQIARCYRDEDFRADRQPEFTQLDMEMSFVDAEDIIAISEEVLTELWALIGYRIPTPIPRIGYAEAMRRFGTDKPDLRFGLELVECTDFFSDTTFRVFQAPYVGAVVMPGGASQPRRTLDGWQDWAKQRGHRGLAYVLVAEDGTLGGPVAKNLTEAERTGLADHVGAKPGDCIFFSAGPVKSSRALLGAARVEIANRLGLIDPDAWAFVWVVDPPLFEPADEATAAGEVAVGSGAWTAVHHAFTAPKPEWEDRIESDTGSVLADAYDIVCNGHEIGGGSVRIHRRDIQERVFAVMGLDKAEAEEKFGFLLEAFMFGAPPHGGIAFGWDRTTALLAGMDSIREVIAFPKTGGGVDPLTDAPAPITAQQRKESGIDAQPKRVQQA
Format: functional
Parameters: scale not given: in the data most compounds retested in dose-response had high values

Row | SMILES | Percent Effect [%]
1 | Cc1ncsc1C(=O)NCc1cccs1 | -1.72
2 | Cc1ccc(CN2CCOC3(COCCN(CCN(C)C)C3)C2)o1 (centres undefined) | 5.87
3 | CC(=O)N1N=C(c2ccccc2)OC1C(=O)NCCC1=CCCCC1 (centres undefined) | 0.28
4 | CC1CCN(c2ncc3c(n2)CN(c2ccc4c(c2)OCO4)C3=O)CC1 | 10.8
5 | CNS(=O)(=O)c1ccc(C(=O)N2CCCC2c2cnn(C)c2)o1 (centres undefined) | -2.58
6 | Cc1noc(C2CCCCN2C(=O)NC2CCCC2)n1 (centres undefined) | 5.06
7 | CCOCC(O)CN1CCN(C(=O)c2ccccc2Cl)CC1 (centres undefined) | -4.21
8 | CC(C)NC(=O)[C@@H]1C[C@H](N)CN1C(=O)c1cc2ccccc2[nH]c1=O | -2.73
9 | NC(=O)C1CCN(C(=O)Cn2nc(-c3ccccc3)oc2=O)C1 (centres undefined) | 7.46
10 | Cc1cc(N(C)C)nc(C2(C)CCCN2C(=O)c2cnccn2)n1 (centres undefined) | 1.19
11 | CS(=O)(=O)NC[C@H]1OC[C@@H]2CCN(Cc3ccc(F)cc3)C[C@@H]21 | 0.903
12 | CC(C(=O)N1CCCN(Cc2ccc(C#N)cc2)CC1)n1ccnc1 (centres undefined) | -0.834
13 | CC(=O)N1CC[C@H]2OCC[C@@]2(C(=O)NCc2ccco2)C1 | 0.379
14 | CC(=O)N1[C@H](Cn2cncn2)C[C@@H]2CN(c3ccc(C)nn3)CC[C@@H]21 | -1.81
15 | CC(c1ccc(Cl)cc1)N1CCN(CCNS(C)(=O)=O)CC1 (centres undefined) | 1.42
16 | O=C(NCC1CCOCC1)[C@H]1C[C@@H]2CCN(Cc3ccncc3)C[C@@H]2O1 | 2.48
17 | CN(C)CCN1CCC2(CCN(C(=O)c3ccc(F)cc3)CC2)C1=O | 2.84
18 | CN1CC(C(=O)NC(C)(C)C)CC1=O (centres undefined) | 0.616
19 | Cc1ccc(CNC(=O)CN2C=Nc3ccccc3S2(=O)=O)s1 | -0.759
